Screening data: PubChem BioAssay, National Center for Advancing Translational Sciences (NCATS)
In the library only some 11% were active in any assay of this set; here they are far more common.
Luciferase inh: Firefly luciferase inhibition profiling of diverse chemical library using quantitative high-throughput screening | Luciferin 4-monooxygenase (Photinus pyralis), P08659 | purified P. pyralis luciferase, luminescence, biochemical | Potency, µM (top dose mostly 115 µM), hits mostly inhibitors | actives 2.5% (n = 76,000); further: nearly all actives have a fitted effect of over 65% in size
Target sequence (P08659 whole entry, looked up): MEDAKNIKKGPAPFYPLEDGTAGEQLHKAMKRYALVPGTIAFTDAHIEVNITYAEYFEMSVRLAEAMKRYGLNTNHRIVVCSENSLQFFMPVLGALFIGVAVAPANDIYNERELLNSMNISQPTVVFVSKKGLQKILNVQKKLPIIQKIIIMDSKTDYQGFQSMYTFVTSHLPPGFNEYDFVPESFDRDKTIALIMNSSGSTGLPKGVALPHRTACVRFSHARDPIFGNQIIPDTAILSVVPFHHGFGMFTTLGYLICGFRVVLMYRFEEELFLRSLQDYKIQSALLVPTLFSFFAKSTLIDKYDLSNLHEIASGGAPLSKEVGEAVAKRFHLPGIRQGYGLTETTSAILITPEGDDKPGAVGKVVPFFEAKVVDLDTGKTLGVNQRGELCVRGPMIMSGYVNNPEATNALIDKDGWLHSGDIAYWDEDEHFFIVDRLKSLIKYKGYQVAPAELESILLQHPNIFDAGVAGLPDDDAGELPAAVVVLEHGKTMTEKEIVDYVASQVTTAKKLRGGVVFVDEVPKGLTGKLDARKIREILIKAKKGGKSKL
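Luminescence read by CCD imager after adding enzyme (10nM final) to wells holding compound, titrated in qHTS. Substrates 10uM each D-luciferin and ATP; buffer 50mM Tris acetate pH 7.5, 10mM Mg acetate, Tween-20, BSA.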
HEK293 tox: Cytotoxic Profiling in HEK 293 Cell Line of Diverse Libraries Using Quantitative High-Throughput Screening | HEK 293 viability, ATP luminescence (CellTiter-Glo), 48-72 h | Potency, µM (titrated, usually from 115 µM), usual class: inhibitors | actives 6.6% (n = 94,000); further: nearly all actives have a fitted effect of over 60% in size
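Cells seeded first (HEK 293, 250 cells/well), then compound added by pintool. Incubation ran 48 or 72 hr at 37 degree Celsius. CellTiter-Glo was added and luminescence imaged after 10 min at room temperature.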
hNpr1 antagonist: Natriuretic polypeptide receptor (hNpr1) antagonism - Primary qHTS; Potency, µM (doses to about 46.3 µM), hits mostly inhibitors; Atrial natriuretic peptide receptor 1 (Homo sapiens), P16066; HEK293 hNpr1 GloSensor cGMP, ANP-stimulated luminescence; actives 1.6% (n = 76,000); AID 1347048, 2019; calls by dose curve; further: nearly all actives have a fitted effect of over 60% in size
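HEK293 cells stably expressing human Npr1 and cGMP GloSensor pGS-40F, loaded 2 h with 2% GloSensor reagent, given compound 30 min at room temperature. Luminescence read before and 20 min after 0.1 nM hNppA.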
3T3 cytotox: Cytotoxic Profiling in NIH 3T3 Cell Line of Diverse Libraries Using Quantitative High-Throughput Screening | actives 4.3% (n = 94,000) | NIH 3T3 viability, CellTiter-Glo ATP luminescence, 48-72 h | AID 1345082, 2018 | Potency, µM (series often up to 96.7 µM), hits mostly inhibitors; further: nearly all actives have a fitted effect of over 55% in size
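NIH 3T3 cells at 400 cells/well received 23 nL of compound by pintool and were incubated 48 or 72 h at 37 °C. Viability was read as ATP-coupled CellTiter-Glo luminescence.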
Numbers stand for hits; – = inactive; ? = inconclusive; · = no result given; ! = repeats disagree. Unless noted, the call rests on the fitted dose curve; in most records, active means well fitted curve in the direction sought with a large enough effect; inconclusive means small, poorly fitted or top-dose-only effect, or another doubt; inactive means no such curve, though single readings can be large; an effect the other way counts as inactive or inconclusive.

SMILES	Luciferase inh	HEK293 tox	hNpr1 antagonist	3T3 cytotox
COc1cccc(-c2cnc3[nH]cc(CC(N)=O)c3c2)c1	89.1µM	–	–	70.8µM
COc1ccc(CN2C(=O)[C@@H]3C[C@@H](CN3Cc3ccccc3Cl)Oc3ccccc32)cc1	–	39.8µM	–	44.7µM
CCN1c2cc(C(=O)NCc3cccc(Br)c3)ccc2C(=O)N2CCCCC21 (stereo not given)	–	31.6µM	–	?
O=C(NC1CCN(c2cc(-c3ccc(F)cc3)[nH]n2)C1)c1cc(Cl)ccc1F (stereo not given)	–	?	–	35µM
COCCCNC(=O)c1nc2cccnc2n(C2CC2)c1=O	·	–	·	–
CC1(COc2ccc3[nH]ccc3c2)COc2ccc(C(=O)NCc3ccco3)cc2N1 (stereo not given)	–	100µM	–	?
COCc1nc(CCNC(=O)CCc2nc(-c3cccc(C)c3)no2)no1	·	–	·	–
COCC(=O)Nc1cc(C2CC2)nn1-c1ccccc1	·	–	·	?
O=C1CC2(CCN(Cc3cccs3)CC2)Oc2cc(Cl)ccc21	15.8µM!	?	–	?
CC(C)NC(=O)c1nc(-c2cccc(C(F)(F)F)c2)c2ccccn12	–	79µM	–	89µM
COC(=O)c1ccccc1NC(=O)N1CCC[C@@H](O)[C@H](NC(=O)c2ccc(OCc3ccccc3)cc2)C1	–	?	–	?
O=C(c1ccc2ncccc2c1)N1CCCCCC1c1nnc(-c2ccccc2)o1 (stereo not given)	–	?	–	?
Cc1nc2scc(CC(=O)NCC(C)C)n2c(=O)c1-c1cc(C)n(-c2ccc(C(C)C)cc2)n1	?	79µM	–	?
Cc1c(NC(=O)CCc2cc3n(n2)CCNC3)cccc1-c1nncn1C	–	–	–	–
O=C(c1cccc(Cl)c1)N1CCN(C(=O)c2nc3cccnc3n(C3CC3)c2=O)CC1	·	–	·	–
O=C(c1nnc(COc2ccc(F)c(F)c2)n1-c1ccccc1)N1CCC[C@@H]1C(c1ccccc1)c1ccccc1	–	?	–	4.5µM
Cc1noc(-c2nc(-c3ccccc3C)no2)n1	?	–	–	–
Cc1nc(-c2cccc(Cl)c2)n(CC(=O)NC(C)C)c(=O)c1CCO	–	?	–	–
CN(C)c1cccc(NC(=O)Cc2c[nH]c3ncc(-c4ccccc4)cc23)c1	–	?	?	?
N#Cc1ccc(NC2CC(c3cc(N4CCC(O)C4)ncn3)C2)nc1 (stereo not given)	–	–	–	15.8µM
O=C(C1CN(c2ccc(Cl)cc2)C(=O)N1)N1CCN(Cc2ccccc2)CC1 (stereo not given)	–	25µM	–	?
CN1CCCCCC(O)c2cc(C(=O)N3CCN(c4ccc(F)cc4)CC3)ccc21 (stereo not given)	–	45µM	–	?
COc1cccc(C(=O)N2CCCC2C(=O)N2CCCC2c2nc3ccncc3[nH]2)c1 (stereo not given)	·	–	·	–
C[S+](=O)([O-])c1ccc(-c2nccc3c(=O)cc(-c4ccncc4)oc23)cc1	–	?	–	32µM
CCCc1noc(-c2cccn3c(CNC(=O)c4ccc(C(C)(C)C)cc4)nnc23)n1	–	?	–	39.8µM
SMILES	Luciferase inh	HEK293 tox	hNpr1 antagonist	3T3 cytotox
CN1C[C@@H](NC(=O)c2ccccc2)C[C@H]1c1nc(-c2ccc(F)cc2)no1	–	?	–	–
Cc1cc(-c2cc3c(nc2-c2ccccc2)nc(C(=O)NCCN(C)C)n3C)ccn1	–	–	–	?
CCCc1nnc(C[C@@H]2C[C@@H](C(C)C)[C@H](CN3CCC(O)CC3)C=C2C)o1	–	–	–	–
O=C(NCCNC(=O)c1ccc(-c2cccc(C(F)(F)F)c2)cc1)Nc1ccc(Cl)cc1	·	–	·	–
CC(C)CN1C(=O)c2ccccc2C(C(=O)Nc2ccncc2)C12CCCC2 (stereo not given)	–	?	–	–
CCNC(=O)c1coc(COc2ccc3c(c2)C(c2ccc(F)cc2)N(C(=O)CC(C)C)CC3)n1 (stereo not given)	–	?	–	?
CNC(=O)c1cc(C2CC2)nc2c1c(C1CCCN1C(=O)c1ccc(OC)cc1)nn2C (stereo not given)	·	–	·	–
COCCCNC(=O)c1cn2cc(-c3cccc(OC)c3)sc2n1	·	79µM	·	?
C=CCN(C)C(=O)[C@@H]1Cc2cn(Cc3cc(C)on3)c3cccc(c23)[C@H](CC(C)C)N1	–	70.8µM	–	70.8µM
Cc1onc(C(=O)N2CCC(CCOc3ccc(F)cc3)C2)c1Cn1cc(Cl)cn1 (stereo not given)	–	?	?	44.7µM
CC1(c2cccnc2)N(CC2CC2)C(=O)OC12CCN(C(=O)c1ccc(Oc3ccccc3)cc1)CC2 (stereo not given)	–	?	–	?
COc1ccccc1Oc1ncccc1CNC1CCCC1	–	–	–	–
CC1(C(=O)NCC2CC2)CCc2cnc(Nc3ccccc3)nc21 (stereo not given)	–	100µM	–	?
COc1ccc(F)cc1-c1cccc(C(=O)NCCNC(=O)Nc2ccccc2F)c1	·	20µM	·	?
CCn1nc(C)cc1C(=O)N1CCCN(Cc2ccc(F)cc2)C(C(C)C)C1 (stereo not given)	–	?	–	–
Cn1ccc(NC(=O)C2(C)CCc3cnc(Nc4ccccc4)nc32)n1 (stereo not given)	–	100µM	–	?
COCC(=O)N1CCC(C(=O)N2CCC(c3ccccc3)CC2)CC1	·	–	·	–
COc1ccc(-c2cc(N3CCCC(NC(=O)Cc4ccc(OC)c(OC)c4)C3)n[nH]2)cc1 (stereo not given)	?	35µM	?	?
Fc1ccc(-c2cnc3n[nH]c(-c4ccccc4)c3n2)cc1	–	?	–	28.2µM
COc1ccc(-c2ccc3ncn(-c4ccc(F)cc4F)c(=O)c3n2)cc1OC	–	?	–	?
Fc1ccc(CN2CC[C@H](c3nc4cc(Cl)ccc4o3)C2)cc1F	–	89.1µM	–	?
COc1ccccc1CN[C@H]1CC(C)(C)[C@@H]2C[C@@](C)(O)CC[C@]12CCC(=O)NCCc1c[nH]c2ccccc12	–	28.2µM	–	28.2µM
Cc1nn(-c2ccccc2)c2c1C(C)N(C1CCN(C(=O)Cc3ccc(F)cc3)CC1)C2=O (stereo not given)	·	50µM	·	?
COc1cccc(CNC(=O)Cn2c(-c3cccc(Cl)c3)nc(C)c(CCO)c2=O)c1	–	22.4µM	–	?
Cc1ccc(NC(=O)N2CCCCC2c2noc(COc3ccc(F)cc3)n2)cc1F (stereo not given)	–	45µM	–	?
CN1CCCN(S(=O)(=O)c2ccc3c(c2)OCCO3)c2ccccc21	–	32µM	–	?
